What all share (experiment): DAPPL (digital affinity profiling via proximity ligation, sequencing); 10 mM Tris-HCl pH 7.5, 50 mM NaCl, 1 mM DTT, 4% glycerol, room temperature, 30 min; GST-TFs on glutathione beads, 16-mer random dsDNA library, 0.1% formaldehyde crosslink after washing; high values mean tight binding
In one assay the target is T1, FEV (Homo sapiens, UniProt Q99581 1-238).
T1 sequence: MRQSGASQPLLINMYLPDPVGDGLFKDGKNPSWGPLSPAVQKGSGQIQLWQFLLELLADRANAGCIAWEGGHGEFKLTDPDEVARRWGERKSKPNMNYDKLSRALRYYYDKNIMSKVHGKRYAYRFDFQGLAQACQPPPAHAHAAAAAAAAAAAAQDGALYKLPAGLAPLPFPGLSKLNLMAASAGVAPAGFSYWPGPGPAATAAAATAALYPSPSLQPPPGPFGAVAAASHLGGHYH
Conditions: protein: recombinant; tags: N-terminal GST; dsDNA, one strand shown. In outline: (§1)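 In yeast, human transcription factors were expressed with a GST fusion, then pulled down on glutathione beads and given DNA barcodes. Pooled with a tag-only sample, they were exposed to 200 nmole of a 16-mer random double-stranded DNA library (Tris/NaCl/DTT/glycerol buffer, room temperature, 30 min), washed, crosslinked with 0.1% formaldehyde, proximity-ligated using BsaI/T4 ligase for 1 h at 37 °C, PCR-amplified and read on an Illumina NextSeq500. Each hexamer's frequency of reads for a factor, divided by the matching frequency for the tag-only sample, gives the binding signal.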

For another assay, the target named is ETV5 (Homo sapiens, UniProt P41161 1-510). Conditions: protein: recombinant; tags: N-terminal GST; dsDNA, one strand shown. In outline: as §1
Another assay addresses HSF1 (Homo sapiens, UniProt Q00613 1-529). The settings on record: protein: recombinant; tags: N-terminal GST; chain copies: 3; dsDNA, one strand shown. The method in brief:
as §1

The next assay has as its target T2, SPIC (Homo sapiens, UniProt Q8N5J4 1-248).
T2 sequence: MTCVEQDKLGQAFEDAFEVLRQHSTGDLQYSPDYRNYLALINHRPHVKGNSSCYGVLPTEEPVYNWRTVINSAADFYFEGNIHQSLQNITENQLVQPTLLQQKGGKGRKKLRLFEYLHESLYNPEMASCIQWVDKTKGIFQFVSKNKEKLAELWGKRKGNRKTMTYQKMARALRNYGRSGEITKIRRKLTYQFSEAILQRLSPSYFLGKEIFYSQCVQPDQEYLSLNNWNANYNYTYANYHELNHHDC
The settings on record: protein: recombinant; tags: N-terminal GST; dsDNA, one strand shown. In outline: as §1

For a further assay, the target named is ELF4 (Homo sapiens, UniProt Q99607 1-663). Conditions: protein: recombinant; tags: N-terminal GST; dsDNA, one strand shown. In outline:
as §1

For the next assay, the target named is T3, ELK4 (Homo sapiens, UniProt P28324-2 1-405).
T3 sequence: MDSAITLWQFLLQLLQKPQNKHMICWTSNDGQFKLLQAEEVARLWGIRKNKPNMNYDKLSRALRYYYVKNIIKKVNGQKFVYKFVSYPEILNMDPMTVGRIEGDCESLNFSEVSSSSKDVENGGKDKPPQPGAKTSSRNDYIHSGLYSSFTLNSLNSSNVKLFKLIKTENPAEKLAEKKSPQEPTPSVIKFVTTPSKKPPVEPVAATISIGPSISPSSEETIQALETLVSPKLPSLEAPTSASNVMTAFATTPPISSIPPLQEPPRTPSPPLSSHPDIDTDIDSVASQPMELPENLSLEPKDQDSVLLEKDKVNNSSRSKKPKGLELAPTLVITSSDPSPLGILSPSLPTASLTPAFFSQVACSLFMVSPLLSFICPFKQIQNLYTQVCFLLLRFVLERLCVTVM
Conditions: protein: recombinant; tags: N-terminal GST; dsDNA, one strand shown. The method in brief: as §1

For the next assay, the target named is T4, ETV2 (Homo sapiens, UniProt O00321 1-342).
T4 sequence: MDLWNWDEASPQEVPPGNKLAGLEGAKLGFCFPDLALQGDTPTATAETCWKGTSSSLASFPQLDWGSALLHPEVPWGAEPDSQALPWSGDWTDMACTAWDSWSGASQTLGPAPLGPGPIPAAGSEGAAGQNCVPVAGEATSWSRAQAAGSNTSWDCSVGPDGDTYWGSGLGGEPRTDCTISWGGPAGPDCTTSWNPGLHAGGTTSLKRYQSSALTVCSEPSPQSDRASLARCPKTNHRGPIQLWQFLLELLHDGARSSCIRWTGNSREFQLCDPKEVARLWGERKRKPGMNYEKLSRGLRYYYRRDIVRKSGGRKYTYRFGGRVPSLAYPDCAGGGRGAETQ
The settings on record: protein: recombinant; tags: N-terminal GST; dsDNA, one strand shown. In outline: as §1

For another assay, the target named is T5, ELF3 (Homo sapiens, UniProt P78545 1-371).
T5 sequence: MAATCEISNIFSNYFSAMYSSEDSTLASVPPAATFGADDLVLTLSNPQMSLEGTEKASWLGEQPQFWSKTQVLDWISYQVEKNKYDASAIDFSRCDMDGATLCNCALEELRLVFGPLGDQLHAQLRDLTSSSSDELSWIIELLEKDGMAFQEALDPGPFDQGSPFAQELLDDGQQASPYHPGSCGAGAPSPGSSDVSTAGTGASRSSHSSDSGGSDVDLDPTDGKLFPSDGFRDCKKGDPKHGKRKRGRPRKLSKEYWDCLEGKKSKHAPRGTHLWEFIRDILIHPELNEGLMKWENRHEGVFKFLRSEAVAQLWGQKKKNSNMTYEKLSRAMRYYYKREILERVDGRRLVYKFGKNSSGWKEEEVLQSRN
Conditions: protein: recombinant; tags: N-terminal GST; dsDNA, one strand shown. In outline: as §1

The target in another assay is CRX (Homo sapiens, UniProt O43186 1-299). Conditions: protein: recombinant; tags: N-terminal GST; dsDNA, one strand shown. The method in brief:
as §1

In a further assay the target is ETV1 (Homo sapiens, UniProt P50549 1-477). The settings on record: protein: recombinant; tags: N-terminal GST; dsDNA, one strand shown. The method in brief: as §1
Another assay addresses T6, ERF (Homo sapiens, UniProt P50548 1-548).
T6 sequence: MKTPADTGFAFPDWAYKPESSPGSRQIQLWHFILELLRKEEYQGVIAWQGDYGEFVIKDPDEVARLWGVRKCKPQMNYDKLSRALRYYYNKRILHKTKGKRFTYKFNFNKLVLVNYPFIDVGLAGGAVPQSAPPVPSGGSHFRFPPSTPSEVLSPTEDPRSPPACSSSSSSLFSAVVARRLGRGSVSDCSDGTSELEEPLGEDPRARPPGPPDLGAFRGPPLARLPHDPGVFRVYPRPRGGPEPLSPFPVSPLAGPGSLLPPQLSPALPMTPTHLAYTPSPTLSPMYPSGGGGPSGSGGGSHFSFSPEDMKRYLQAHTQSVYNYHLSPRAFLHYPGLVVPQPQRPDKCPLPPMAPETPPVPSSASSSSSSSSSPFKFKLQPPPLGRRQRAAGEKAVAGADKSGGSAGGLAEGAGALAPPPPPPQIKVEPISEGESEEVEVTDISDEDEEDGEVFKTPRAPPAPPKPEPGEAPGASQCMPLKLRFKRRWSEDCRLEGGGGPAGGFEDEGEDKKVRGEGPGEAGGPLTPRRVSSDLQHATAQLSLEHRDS
The settings on record: protein: recombinant; tags: N-terminal GST; dsDNA, one strand shown. The method in brief: as §1

The next assay addresses T7, ETV3L (Homo sapiens, UniProt Q6ZN32 1-361).
T7 sequence: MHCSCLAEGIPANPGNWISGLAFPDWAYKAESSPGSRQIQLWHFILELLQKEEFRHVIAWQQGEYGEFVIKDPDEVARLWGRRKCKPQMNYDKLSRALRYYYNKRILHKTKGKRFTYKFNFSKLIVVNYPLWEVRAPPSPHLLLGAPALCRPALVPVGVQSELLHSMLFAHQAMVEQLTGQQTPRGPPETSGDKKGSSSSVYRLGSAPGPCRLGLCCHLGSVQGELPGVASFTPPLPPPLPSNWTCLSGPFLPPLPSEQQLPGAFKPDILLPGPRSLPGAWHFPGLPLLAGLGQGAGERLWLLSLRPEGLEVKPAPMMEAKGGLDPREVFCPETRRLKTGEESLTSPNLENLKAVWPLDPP
The settings on record: protein: recombinant; tags: N-terminal GST; dsDNA, one strand shown. The method in brief:
as §1

For another assay, the target named is T8, ETS2 (Homo sapiens, UniProt P15036 1-469).
T8 sequence: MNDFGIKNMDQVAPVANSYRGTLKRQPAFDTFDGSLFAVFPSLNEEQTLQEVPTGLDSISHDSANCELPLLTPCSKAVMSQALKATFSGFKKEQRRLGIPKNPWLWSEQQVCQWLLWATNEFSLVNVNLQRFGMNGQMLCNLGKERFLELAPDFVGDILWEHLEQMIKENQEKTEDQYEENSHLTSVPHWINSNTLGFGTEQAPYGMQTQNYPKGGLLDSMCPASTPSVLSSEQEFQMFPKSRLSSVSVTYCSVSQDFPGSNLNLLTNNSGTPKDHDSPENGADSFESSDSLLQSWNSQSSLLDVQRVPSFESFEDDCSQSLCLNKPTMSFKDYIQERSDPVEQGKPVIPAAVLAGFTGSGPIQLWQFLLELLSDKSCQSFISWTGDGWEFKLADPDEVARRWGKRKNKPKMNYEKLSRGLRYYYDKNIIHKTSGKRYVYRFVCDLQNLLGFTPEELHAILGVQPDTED
The settings on record: protein: recombinant; tags: N-terminal GST; dsDNA, one strand shown. In outline:
as §1

The next assay addresses T9, SPDEF (Homo sapiens, UniProt O95238 1-335).
T9 sequence: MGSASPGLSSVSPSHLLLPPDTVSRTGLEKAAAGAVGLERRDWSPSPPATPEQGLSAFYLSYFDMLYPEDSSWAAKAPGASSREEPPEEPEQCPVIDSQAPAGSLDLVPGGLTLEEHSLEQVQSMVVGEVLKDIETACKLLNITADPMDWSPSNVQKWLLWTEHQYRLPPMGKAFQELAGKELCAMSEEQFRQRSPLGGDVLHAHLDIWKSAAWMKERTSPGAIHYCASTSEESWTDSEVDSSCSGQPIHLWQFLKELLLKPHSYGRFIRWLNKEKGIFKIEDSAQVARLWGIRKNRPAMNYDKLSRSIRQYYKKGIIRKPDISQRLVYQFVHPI
The settings on record: protein: recombinant; tags: N-terminal GST; dsDNA, one strand shown. The method in brief: as §1

A further assay addresses T10, ETV7 (Homo sapiens, UniProt Q9Y603 1-341).
T10 sequence: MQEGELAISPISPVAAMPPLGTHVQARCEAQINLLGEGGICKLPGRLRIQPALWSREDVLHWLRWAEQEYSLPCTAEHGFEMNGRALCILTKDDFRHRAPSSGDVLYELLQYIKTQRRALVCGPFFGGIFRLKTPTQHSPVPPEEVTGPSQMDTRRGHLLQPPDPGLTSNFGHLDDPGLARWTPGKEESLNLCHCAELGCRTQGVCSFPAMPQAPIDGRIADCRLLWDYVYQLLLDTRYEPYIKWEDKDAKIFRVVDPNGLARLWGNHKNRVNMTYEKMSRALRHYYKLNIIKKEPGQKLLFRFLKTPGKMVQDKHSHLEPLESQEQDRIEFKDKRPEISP
The settings on record: protein: recombinant; tags: N-terminal GST; dsDNA, one strand shown. The method in brief:
as §1

The target in the next assay is T11, ELF5 (Homo sapiens, UniProt Q9UKW6-2 1-255).
T11 sequence: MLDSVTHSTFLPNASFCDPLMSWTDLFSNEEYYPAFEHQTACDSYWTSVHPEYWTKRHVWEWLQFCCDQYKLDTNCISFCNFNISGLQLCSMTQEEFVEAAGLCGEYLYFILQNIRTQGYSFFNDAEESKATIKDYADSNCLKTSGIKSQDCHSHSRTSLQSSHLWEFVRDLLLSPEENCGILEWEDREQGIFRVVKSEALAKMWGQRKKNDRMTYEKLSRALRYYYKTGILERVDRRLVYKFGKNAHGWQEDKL
The settings on record: protein: recombinant; tags: N-terminal GST; dsDNA, one strand shown. In outline:
as §1

The target in a further assay is T12, ETV3 (Homo sapiens, UniProt P41162-2 1-143).
T12 sequence: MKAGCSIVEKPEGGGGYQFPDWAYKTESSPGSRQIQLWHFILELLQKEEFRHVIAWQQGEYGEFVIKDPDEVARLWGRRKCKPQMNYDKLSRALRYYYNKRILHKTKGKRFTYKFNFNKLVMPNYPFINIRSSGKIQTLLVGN
Conditions: protein: recombinant; tags: N-terminal GST; dsDNA, one strand shown. In outline:
as §1

For another assay, the target named is ETV6 (Homo sapiens, UniProt P41212 1-452). The settings on record: protein: recombinant; tags: N-terminal GST; dsDNA, one strand shown. In outline: as §1

The results in this text go back to article PMC7862700, “An all-to-all approach to the identification of sequence-specific readers for epigenetic DNA modifications on cytosine”.

Chain of ETV1 (P50549 whole entry): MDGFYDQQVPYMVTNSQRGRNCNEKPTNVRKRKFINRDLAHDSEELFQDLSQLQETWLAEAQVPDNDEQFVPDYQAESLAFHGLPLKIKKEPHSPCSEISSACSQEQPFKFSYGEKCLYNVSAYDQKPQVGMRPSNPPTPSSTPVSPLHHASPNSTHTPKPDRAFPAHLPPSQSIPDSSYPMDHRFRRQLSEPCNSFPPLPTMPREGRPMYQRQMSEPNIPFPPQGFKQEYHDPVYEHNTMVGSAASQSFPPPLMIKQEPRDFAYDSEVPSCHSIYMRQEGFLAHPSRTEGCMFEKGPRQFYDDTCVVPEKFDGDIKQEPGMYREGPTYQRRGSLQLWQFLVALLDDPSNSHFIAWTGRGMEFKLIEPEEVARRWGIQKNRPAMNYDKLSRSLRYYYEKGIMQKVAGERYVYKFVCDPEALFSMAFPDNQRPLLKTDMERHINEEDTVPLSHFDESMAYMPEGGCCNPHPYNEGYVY
Chain of ETV5 (P41161 whole entry): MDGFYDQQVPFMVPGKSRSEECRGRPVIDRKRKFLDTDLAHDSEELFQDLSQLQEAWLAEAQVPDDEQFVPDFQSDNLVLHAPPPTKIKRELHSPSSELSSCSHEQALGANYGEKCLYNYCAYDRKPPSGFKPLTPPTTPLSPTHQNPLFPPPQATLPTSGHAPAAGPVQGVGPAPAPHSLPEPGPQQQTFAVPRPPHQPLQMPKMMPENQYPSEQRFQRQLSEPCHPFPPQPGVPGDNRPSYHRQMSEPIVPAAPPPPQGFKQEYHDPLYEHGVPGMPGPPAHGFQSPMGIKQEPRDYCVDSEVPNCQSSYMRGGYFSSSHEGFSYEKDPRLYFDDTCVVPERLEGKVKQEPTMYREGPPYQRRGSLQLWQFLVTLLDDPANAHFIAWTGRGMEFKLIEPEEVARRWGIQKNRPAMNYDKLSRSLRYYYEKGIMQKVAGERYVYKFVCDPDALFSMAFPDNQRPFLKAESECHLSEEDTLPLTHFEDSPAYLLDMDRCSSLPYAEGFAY
Chain of ETV6 (P41212 whole entry): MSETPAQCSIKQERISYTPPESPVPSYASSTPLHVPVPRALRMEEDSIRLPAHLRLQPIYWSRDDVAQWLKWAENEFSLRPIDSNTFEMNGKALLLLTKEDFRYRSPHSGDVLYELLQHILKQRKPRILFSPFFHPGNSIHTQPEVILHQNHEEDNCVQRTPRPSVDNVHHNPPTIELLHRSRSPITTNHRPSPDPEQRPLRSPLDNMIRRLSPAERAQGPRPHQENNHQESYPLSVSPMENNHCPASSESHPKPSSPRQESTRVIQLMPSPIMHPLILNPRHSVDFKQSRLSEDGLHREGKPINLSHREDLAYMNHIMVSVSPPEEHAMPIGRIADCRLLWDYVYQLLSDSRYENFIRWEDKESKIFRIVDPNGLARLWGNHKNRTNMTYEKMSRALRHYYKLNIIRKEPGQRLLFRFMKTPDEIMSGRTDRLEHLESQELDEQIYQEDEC
Chain of CRX (O43186 whole entry): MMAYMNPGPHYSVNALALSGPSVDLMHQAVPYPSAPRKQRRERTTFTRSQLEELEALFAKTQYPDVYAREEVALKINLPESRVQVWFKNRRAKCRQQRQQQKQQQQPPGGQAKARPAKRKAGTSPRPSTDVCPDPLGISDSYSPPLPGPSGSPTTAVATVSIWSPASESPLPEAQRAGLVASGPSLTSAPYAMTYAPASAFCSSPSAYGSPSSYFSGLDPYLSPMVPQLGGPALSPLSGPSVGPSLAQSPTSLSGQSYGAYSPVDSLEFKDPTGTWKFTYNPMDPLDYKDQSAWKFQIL
Chain of ELF4 (Q99607 whole entry): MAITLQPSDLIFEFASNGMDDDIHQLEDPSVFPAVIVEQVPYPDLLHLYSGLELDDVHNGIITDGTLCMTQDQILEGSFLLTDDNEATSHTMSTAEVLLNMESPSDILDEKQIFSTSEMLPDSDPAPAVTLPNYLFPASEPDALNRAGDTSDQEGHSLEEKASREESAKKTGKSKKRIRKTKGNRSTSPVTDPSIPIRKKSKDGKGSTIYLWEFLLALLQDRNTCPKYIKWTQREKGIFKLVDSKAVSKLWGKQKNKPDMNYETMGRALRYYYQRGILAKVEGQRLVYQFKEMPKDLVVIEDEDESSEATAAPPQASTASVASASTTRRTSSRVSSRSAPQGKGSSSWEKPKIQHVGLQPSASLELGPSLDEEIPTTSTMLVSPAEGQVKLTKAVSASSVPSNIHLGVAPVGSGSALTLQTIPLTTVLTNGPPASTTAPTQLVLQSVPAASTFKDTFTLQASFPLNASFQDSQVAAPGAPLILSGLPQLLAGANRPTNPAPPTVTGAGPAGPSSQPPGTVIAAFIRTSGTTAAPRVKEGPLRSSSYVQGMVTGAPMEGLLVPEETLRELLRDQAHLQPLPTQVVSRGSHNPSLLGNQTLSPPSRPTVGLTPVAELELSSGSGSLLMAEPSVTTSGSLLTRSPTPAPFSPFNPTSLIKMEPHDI
Chain of HSF1 (Q00613 whole entry): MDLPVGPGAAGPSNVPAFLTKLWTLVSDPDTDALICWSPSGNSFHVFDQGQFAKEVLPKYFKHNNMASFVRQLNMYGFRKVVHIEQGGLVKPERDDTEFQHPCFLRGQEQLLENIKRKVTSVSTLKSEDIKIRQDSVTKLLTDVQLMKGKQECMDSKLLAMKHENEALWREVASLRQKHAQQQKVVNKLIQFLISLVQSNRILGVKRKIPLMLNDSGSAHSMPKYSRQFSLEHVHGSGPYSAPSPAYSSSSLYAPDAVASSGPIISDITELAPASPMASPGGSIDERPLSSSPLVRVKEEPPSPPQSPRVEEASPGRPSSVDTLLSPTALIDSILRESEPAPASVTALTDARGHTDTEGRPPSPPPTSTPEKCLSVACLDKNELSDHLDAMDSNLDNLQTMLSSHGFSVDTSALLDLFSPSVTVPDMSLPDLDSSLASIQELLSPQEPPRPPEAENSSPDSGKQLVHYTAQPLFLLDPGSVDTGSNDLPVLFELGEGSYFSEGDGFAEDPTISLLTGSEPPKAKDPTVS

Take AACTGG: the binding signal was 1.12 fold enrichment (6-mer frequency, TF over GST control) with FEV; 1.21 fold enrichment (6-mer frequency, TF over GST control) with ETV5; 1.25 fold enrichment (6-mer frequency, TF over GST control) with HSF1; 1.38 fold enrichment (6-mer frequency, TF over GST control) with SPIC; 1.25 fold enrichment (6-mer frequency, TF over GST control) with ELF4; 1.27 fold enrichment (6-mer frequency, TF over GST control) with ELK4. For the same sequence, the binding signal with ETV2 is 1.31 fold enrichment (6-mer frequency, TF over GST control); in the assay with ELF3 it was 1.17 fold enrichment (6-mer frequency, TF over GST control); with CRX, 1.16 fold enrichment (6-mer frequency, TF over GST control); in the assay with ETV1, 1.14 fold enrichment (6-mer frequency, TF over GST control); with ERF it was 1.18 fold enrichment (6-mer frequency, TF over GST control); with ETV3L it was 1.23 fold enrichment (6-mer frequency, TF over GST control). The binding signal with ETS2 is 1.3 fold enrichment (6-mer frequency, TF over GST control); in the assay with SPDEF, 1.23 fold enrichment (6-mer frequency, TF over GST control); with ETV7, 1.23 fold enrichment (6-mer frequency, TF over GST control); with ELF5 it was 1.26 fold enrichment (6-mer frequency, TF over GST control); in the assay with ETV3, 1.29 fold enrichment (6-mer frequency, TF over GST control); in the assay with ETV6, 1.31 fold enrichment (6-mer frequency, TF over GST control).
